An excerpt weighted towards active compounds, which were near 3.5% of everything screened.
BoNT F protease: BoNT F light chain protease inhibition; actives 0.22% (n = 360,000); inhibition, % at 10 µM; Multiplex microsphere protease cleavage assay, flow cytometry; in the data active = inhibition above about 35%, passing the limit was not always enough; inconclusive = no clear call, values can overlap the other calls; note: plate controls were buffer without enzyme for full effect and enzyme alone for no effect
Anthrax LF inh2: blocks Bacillus anthracis lethal factor protease; P15917; multiplex microsphere protease cleavage assay, LF; inhibition, % at 10 µM; actives 0.12% (n = 360,000); AID 588501; note: plate controls were buffer without enzyme for full effect and enzyme alone for no effect
Autofluor counter: compound fluorescence in toxin protease inhibitor counterscreen. AID 624483. compound autofluorescence counterscreen, microsphere flow cytometry; hits give high values. fluorescence intensity (no concentration beside the values). actives 3.1% (n = 360,000); in the data active = fluorescence intensity above about 16000; inconclusive = no clear call, values can overlap the other calls
BoNT-A LC inh2: BoNT A light chain protease inhibition; inhibition, % at 10 µM; actives 0.17% (n = 360,000); multiplex microsphere protease substrate cleavage, flow cytometry; note: plate controls were buffer without enzyme for full effect and enzyme alone for no effect
An asterisk follows results filed as active; ? = inconclusive. Cut-off read from the data, not from the text of the source, unless noted: active = inhibition above about 30%; inconclusive = no clear call, values can overlap the other calls; inactive = below that.

SMILES	BoNT F protease	Anthrax LF inh2	Autofluor counter	BoNT-A LC inh2
Cc1nnc(SCC(=O)Nc2cc(C(N)=O)cc(C(N)=O)c2)n1-c1ccccc1	0.5	1.1	2922	-1.5
CCn1c(SCC(=O)Nc2ccccc2C(=O)OC)nnc1-c1ccc(N)cc1	-2.1	0.7	23878*	-0.1
Cc1ccc(S(=O)(=O)N(CC(=O)N/N=C/c2ccco2)Cc2ccccc2)cc1	1.5	-3.8	22458*	?
O=C(Nc1nnc(-c2ccccc2Cl)s1)C1CCN(S(=O)(=O)c2ccc(Cl)cc2)CC1	1.5	1.2	2298	1.2
Cc1ccc2c(c1)N(Cc1cccc(F)c1)C(=O)C(C)O2 (centres undefined)	-10.5	5.0	3691	1.7
CC(=O)NS(=O)(=O)c1ccc(NS(=O)(=O)c2ccccc2[N+](=O)[O-])cc1	7.1	-1.4	4246	0.1
Cc1cc(=O)oc(C)c1C(=O)NCCNC(=O)c1c(C)cc(=O)oc1C	0.9	-1.6	2859	0.1
N#Cc1ccccc1NC(=O)c1ccccc1OCC(=O)Nc1ccc2c(c1)oc1ccccc12	-0.5	-0.8	11270	-0.3
CO/N=C/c1cc([N+](=O)[O-])ccc1Sc1ccc(C)cc1	2.0	-1.3	21195*	?
CCOC(=O)C1=C(CC)OC(N)=C(C#N)C1c1ccc(OC)c(C)c1OC (centres undefined)	-12.1	-1.1	2513	-1.8
CC(C)N(C(=O)COC(=O)c1cc(Cl)cc(Cl)c1N)C(C)C	-9.2	-0.6	21720*	-6.8
Cc1noc(C)c1S(=O)(=O)NC(=O)C1(C)CCN1C(=O)c1ccc(C2CCCCC2)cc1 (centres undefined)	-2.5	-3.3	3003	-0.3
CCN(CC)C(=O)C1=C(C)N(CCCOC)C(=O)C(CC(=O)NCc2cccs2)C1 (centres undefined)	-0.9	1.2	3081	-0.1
CSCC[C@H](NC(=O)OC(C)(C)C)c1nnc(SCC(N)=O)o1	1.0	-1.3	2718	0.3
Cc1nc(Cl)sc1C(=O)Nc1cccc(C(F)(F)F)c1	9.1	18.1	3694	0.5
CCc1c(C(=O)Nc2nnc(C3CC3)s2)csc1C	0.0	1.3	21291*	?
COc1cccc(OC)c1/C(O)=C(\C#N)c1nc2ccccc2[nH]1	-12.2	-6.5	7299	0.4
CCc1ccc(CNCCSc2nnnn2C)cc1	-5.8	-1.1	23525*	-1.0
CSc1nc(=S)c2[nH]c(=S)[nH]c2[nH]1	8.2	3.7	3283	1.7
Clc1nc(-c2ccccc2)cc(-c2ccc(Br)cc2)n1	-2.6	-2.1	23930*	-1.1
CC(NC(=O)CCSCc1ccccc1F)c1ccccc1 (centres undefined)	16.2	-7.7	3529	-1.1
C#CCONC(=O)c1cc(OCC(F)(F)F)ccc1OCC(F)(F)F	-3.3	-7.3	22449*	0.0
COC(=O)c1ccc(Cl)c(NC(=O)CN(c2ccc3c(c2)OCO3)S(C)(=O)=O)c1	6.7	-10.8	20796*	4.4
O=C(NC1(C(F)(F)F)NC(=O)N(Cc2ccco2)C1=O)c1cccs1 (centres undefined)	8.1	-0.3	20774*	4.8
COC(=O)COc1ccc(NS(=O)(=O)c2cccc([N+](=O)[O-])c2)cc1	-1.2	-2.6	3930	0.3
SMILES	BoNT F protease	Anthrax LF inh2	Autofluor counter	BoNT-A LC inh2
Cc1ccc(C(=O)OCC(=O)Nc2cccc(S(=O)(=O)N3CCCCC3)c2)s1	-0.7	-2.0	3376	0.3
CC(=O)Nc1c(Cl)cc(Cl)c2c1Cc1cc(Cl)ccc1-2	10.7	-1.7	3762	0.6
O=C(COc1ccc(S(=O)(=O)N2CCOCC2)cc1)NCCc1ccccc1	?	-0.4	5843	-0.6
Cc1cccc(NS(=O)(=O)c2ccc(C)c(C(=O)N(C)C3CCN(C)CC3)c2)c1	-15.3	0.7	7485	-8.5
Cc1csc(NC(=O)C2CCN(C(=O)c3ccccc3C)CC2)n1	2.5	-1.3	4158	-0.3
Cc1cc(S(=O)(=O)Nc2cc(C)c(O)c(C)c2)c(C)s1	-5.0	-5.6	16803*	-2.8
Cc1ccc(NC(=O)OCC(F)(F)C(F)F)cc1NC(=O)OCC(F)(F)C(F)F	-8.0	-8.6	21692*	?
Cc1ccc(OCCN2CCC2(C)C(=O)NCc2ccc(C(F)(F)F)cc2)cc1 (centres undefined)	-2.9	4.0	2904	0.6
COc1cc2c(cc1NC(=O)CCCN1C(=O)CCC1=O)oc1ccccc12	-8.1	-1.5	2678	0.3
COc1ccc(/C=C/C(=O)Nc2ccccc2C(=O)N2CCCC2)cc1	2.3	0.8	8637	0.2
Cc1ccsc1C(=O)OCc1nc2ccsc2c(=O)[nH]1	9.5	2.8	5451	4.9
O=C(Nc1cccnc1)c1cc2c(ccc3ccccc32)o1	-2.3	-5.9	23266*	0.4
NS(=O)(=O)c1ccc(NC(=O)CSc2ncccn2)cc1	-9.8	-2.4	6525	-1.0
CCOc1ccc(NC(=O)c2ccccc2OCC(=O)c2ccc(C)cc2)cc1	2.5	-0.3	23534*	-0.7
O=C1CC(c2ccccc2Cl)C2=C(COC2=O)N1 (centres undefined)	2.1	-1.0	23482*	0.2
COc1ccc(C(=O)C[n+]2cc(Br)cc3ccccc32)cc1[N+](=O)[O-]	51.6*	22.3	6163	116.5*
CCc1ccc(N(C(=O)CCC(=O)Nc2cc(C)on2)C(C(=O)NC(C)(C)C)c2ccc(OC)cc2)cc1 (centres undefined)	35.3*	-6.5	3818	-1.1
CN(C)CCNC(=O)Nc1ccc(Cl)c(Cl)c1	-1.4	-0.7	24214*	-2.2
COc1ccc(-c2csc(N(CCCN(C)C)C(=O)c3cccs3)n2)cc1	-5.6	0.3	21006*	?
CCN(CC)S(=O)(=O)c1cccc(C(=O)Nc2ccc(C#N)cc2)c1	-4.1	0.3	16843*	-1.4
CCOP(=O)(OCC)c1nc(/C=C/c2ccccc2)oc1NCc1ccccc1	6.3	-6.5	4335	0.1
CCOC(=O)c1sc(NC(=O)C2C3C=CC(C3)C2C(=O)O)nc1C (centres undefined)	-1.9	-0.1	23393*	-0.2
COc1ccc(C(=O)N2CCCC(C(=O)N3CCCCCC3)C2)cc1 (centres undefined)	-4.0	-4.1	20377*	-2.3
CC1(C)CC(=O)C/C(=N\NC(=O)CCc2ccc(S(=O)(=O)N3CCOCC3)cc2)C1	-1.5	3.4	3332	-0.1
CC(=O)Nc1ccc(C(=O)N2CCCCC2c2cc(C(=O)N3CCOCC3)no2)cc1 (centres undefined)	2.9	-11.1	3490	-0.9
SMILES	BoNT F protease	Anthrax LF inh2	Autofluor counter	BoNT-A LC inh2
CCOC(=O)Cn1c(S(=O)(=O)Cc2cccc(F)c2)nc(-c2ccccc2)c1-c1ccccc1	-1.7	-5.0	7957	-0.4
O=C(COc1ccc(S(=O)(=O)N2CCOCC2)cc1)Nc1ccccc1C(F)(F)F	4.6	-3.1	22134*	3.6
Cc1c(C(=O)N2CCN(CCc3ccccc3)CC2)oc2ccccc12	-4.3	-3.2	24130*	0.5
COc1cccc(CN2CC(C(=O)N(C)C3CCOCC3)CCC2=O)c1 (centres undefined)	-11.6	-2.0	?	-1.6
Cc1ccc(CNC(=O)CCCOc2cc(=O)n(C)c3ccccc23)o1	-9.5	-7.9	6564	-0.7
O=C1C(Cl)=C(NCC2CCCO2)C(=O)N1Cc1ccccc1 (centres undefined)	-2.2	-1.0	20284*	?
COc1ccc(N2CC(O)(c3ccc(C)cc3)[N+]3=C2CCCC3)cc1 (centres undefined)	0.7	4.0	3530	-0.1
CN(C1=NS(=O)(=O)N=C(N(C)c2ccccc2)O1)c1ccccc1	2.4	4.0	2863	-0.1
Cc1ccc(C)c(S(=O)(=O)N2CCN(C(=O)c3cnccn3)CC2)c1	1.4	-3.0	23149*	-0.2
Cc1nc2ncnn2c(C)c1CCC(=O)NC(C)c1ccc2c(c1)OCCO2 (centres undefined)	-0.7	-0.7	22862*	-1.0
Nc1ccc(CSc2ccc(Cl)cc2)c(Cl)c1	-0.5	-6.8	4119	-0.2
CC(C)N1CCN(Cc2ccc(-c3ccccc3Cl)o2)CC1CCO (centres undefined)	1.9	-1.3	2453	-0.5
CC(=O)CSc1nc2ccc(Nc3nc(N4CCOCC4)nc(N4CCOCC4)n3)cc2s1	1.5	0.2	16232*	0.4

Assay outcomes deposited in PubChem by NMMLSC.
